The values that follow come from PubChem BioAssay (EPA / NIEHS).

Where “and” joins values, the source holds several entries; their conditions need not be identical. Equal values may be shown once. Inconclusive results are not listed. A structure can be active in one record and inactive in another. Calls of active or inactive are those of the source. How the source made its calls: active means hit-call score of the fitted dose curve at least 0.9, where 1 is the maximum; inconclusive means response in the unintended direction; inactive means score below 0.9.

In the experiment the target is Cellular tumor antigen p53 (Homo sapiens) (UniProt P04637). Briefly: TOX21_p53_BLA_p4_ratio: Tox21 HCT-116 p53 Agonism Beta-lactamase Assay, Ratio, Phase 4 (AID 2283601). The source says: TOX21_p53_BLA_p4 is a cell-based, single-readout assay that uses HCT116, a human intestinal cell line, […] in a 1536-well plate.TOX21_p53_BLA_p4_ratio is an assay readout measuring reporter gene via receptor activity and designed using inducible reporter (beta lactamase induction) detected with GAL4 b-lactamase reporter gene. The signal is derived from the ratio of cleaved (ch2) to uncleaved (ch1)reporter gene substrate used as the measure of target activity.Data from the assay component TOX21_p53_BLA_p4_ratio was analyzed into 1 assay endpoint. This assay endpoint, TOX21_p53_BLA_p4_ratio, was analyzed in the positive analysis fitting direction relative to DMSO as the negative control and baseline of activity. Using a type of inducible reporter, gain-of-signal activity can be used to understand changes in the reporter gene as they relate to the gene TP53. Furthermore, this assay endpoint can be referred to as a primary readout, because this assay has produced multiple assay endpoints where this ratio serves a reporter gene function to understand target activity. To generalize the intended target to other relatable targets, this assay endpoint is annotated to the DNA binding intended target family, where the subfamily is tumor suppressor.
Cellular tumor antigen p53 (Homo sapiens), sequence (P04637 whole entry, looked up, the tested form may be a part): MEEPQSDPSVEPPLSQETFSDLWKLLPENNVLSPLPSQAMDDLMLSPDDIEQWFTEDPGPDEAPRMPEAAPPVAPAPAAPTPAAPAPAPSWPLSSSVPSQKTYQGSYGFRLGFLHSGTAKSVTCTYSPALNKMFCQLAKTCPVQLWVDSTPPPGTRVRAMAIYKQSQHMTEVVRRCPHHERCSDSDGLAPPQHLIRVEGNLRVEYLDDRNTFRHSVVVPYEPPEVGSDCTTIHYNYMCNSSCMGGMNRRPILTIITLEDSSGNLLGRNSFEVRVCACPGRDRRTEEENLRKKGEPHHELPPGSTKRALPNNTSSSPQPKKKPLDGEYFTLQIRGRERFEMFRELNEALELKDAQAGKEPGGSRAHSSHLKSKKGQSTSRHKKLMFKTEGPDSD
Thawing Method: Place 14 mL of pre-warmed thaw medium into a 15 mL of conical tub. Remove the vial of cells to be thawed from liquid nitrogen and thaw rapidly by placing at 37C in a water bath with gentle agitation for 1-2 minutes. Decontaminate the vial by wiping with 70% ethanol before opening in a biological safety cabinet. Transfer the vial contents drop-wise into 14 mL of thaw medium in a sterile 15-mL conical tub. Centrifuge cells at 900 rpm for 4 minutes and resuspend in thaw medium. Transfer contents to the T75 tissue culture flask containing Thaw Medium and place flask in a humidified 37C/5% CO2 incubator. Switch to growth medium at first passage.Propagation Method: Aspirate medium, rinse once in DPBS, add 0.25% Trypsin/EDTA and swirl to coat the cell evenly. Add an equal volume of Growth Medium to inactivate Trypsin after 2-3 minutes incubation at 37C. Centrifuge cells at 900 rpm for 4 minutes and resuspend in growth medium. Cell should be passage or fed at least twice a week.Assay Protocol: Harvest cells from culture in growth medium and resuspend in assay medium. 2.2 Dispense 4000 cells/5 uL/well into 1536-well black/clear bottom plates using a Multidrop dispenser. After the cells were incubated at 37C for 5 hours, 23 nL of compounds dissolved in DMSO were transferred to the assay plate by a PinTool resulting in a 217-fold dilution. Incubate the plates for 16 hours at 37C, 5% CO2. Add 1 uL of 6X LiveBLAzer FRET B/G (CCF4-AM) Substrate Mixture to each well using a BioRAPTR dispenser and incubate the plates at room temperature for 2 hours. Measure fluorescence intensity at 460 and 530 nm emission and 405 nm excitation by an Envision detector. Data is expressed as the ratio of 460nm/530nm emissions. Add 4 uL of Cell-titer Glo to each well using BioRAPTR and incubate the plates at room temperature for 2 hours. Measure fluorescence intensity by a VewLux plate reader.
On to `CC(C)(C)OOC(=O)c1ccccc1`, for which the result was inactive.

`Nc1ccc(Cl)cc1N`: the outcome was inactive.

As to `Oc1ccccc1Cl`, the outcome was inactive.

`OCCCBr`: the result was inactive.

Take `Cc1ccc(N)c(N)c1`: the outcome was inactive.

For the compound `Nc1ccc(Oc2ccc(N)cc2)cc1`, the result was inactive.

On to `Cc1ccc(N=C=O)cc1N=C=O`, for which the outcome was inactive.

For `CNC(=O)Oc1cccc2c1OC(C)(C)C2`, the outcome was inactive.

`Nc1cc(Cl)cc(C(=O)O)c1Cl`: the outcome was inactive.

For `ClCCOCCCl`, the outcome was inactive.

For `CCCCCOC(=O)c1ccccc1C(=O)OCCCCC`, the outcome was inactive.

Take `N#CC(Br)(Br)C(N)=O`: the outcome was inactive.

On to `CC(C)N(Cc1ccccc1)C(=O)C(C)(C)C`, for which the result was inactive.

As for `Cc1ccc([N+](=O)[O-])cc1`, the result was inactive.

With `CCCCC(CC)COC(=O)c1ccc(C(=O)OCC(CC)CCCC)c(C(=O)OCC(CC)CCCC)c1` (stereo not given), the result was inactive.

In the case of `CN(C)[C@@H]1C(=O)C(C(N)=O)=C(O)[C@@]2(O)C(=O)C3=C(O)c4c(O)cccc4[C@@](C)(O)[C@H]3C[C@@H]12`, the outcome was inactive.

For the compound `Nc1ccc(N=Nc2ccccc2)cc1`, the result was inactive.

On to `CC(C)(C)C(O)(CCc1ccc(Cl)cc1)Cn1cncn1` (stereo not given), for which the outcome was inactive.

Turning to `Cc1cccc(N)c1N`, the outcome was inactive.

Regarding `O=C1CCCO1`, the result was inactive.

Turning to `COC(=O)c1ccccc1N`, the result was inactive.

On to `Cn1cc(-c2ccccc2)c(=O)c(-c2cccc(C(F)(F)F)c2)c1`, for which the result was inactive.

`Clc1ccc(C(c2ccc(Cl)cc2)C(Cl)(Cl)Cl)cc1`: the outcome was inactive.

With `C1=Cc2cccc3cccc1c23`, the result was inactive.

With `CCCCCCCCn1sccc1=O`, the AC50 (usually the midpoint of the concentration-response curve, whichever way the signal moves) is 23.7 µM (active) and 46.2 µM (active).

Take `CN(C)c1ccc(C(=O)c2ccc(N(C)C)cc2)cc1`: the AC50 is 907 nM (active) and 463 nM (active).

In the case of `Cc1cc(N=Nc2ccccc2C)ccc1N`, the outcome was inactive and the AC50 is 74.4 µM (active).

Turning to `COc1cc(C=O)cc2c1[C@H](COC(N)=O)[C@]1(OC(C)=O)ON2C[C@H]2[C@@H]1N2C(C)=O`, the AC50 was 0.304 µM (active).

With `CN(C)C(=O)Nc1ccc(Cl)cc1`, the result was inactive.

In the case of `CCN(CC)CCO`, the outcome was inactive.

As for `CC(C)(C)OOC(C)(C)CCC(C)(C)OOC(C)(C)C`, the result was inactive.

Regarding `Oc1ccc2ccc3cccc4ccc1c2c34`, the outcome was inactive.

As to `CS(=O)(=O)NC(=O)c1cc(Oc2ccc(C(F)(F)F)cc2Cl)ccc1[N+](=O)[O-]`, the outcome was inactive.

For the compound `CCCCOC(=O)c1ccccc1C(=O)OCc1ccccc1`, the outcome was inactive.

In the case of `C=CCc1ccc2c(c1)OCO2`, the outcome was inactive.

Take `COP(=S)(OC)SCN1C(=O)c2ccccc2C1=O`: the outcome was inactive.

Consider `Nc1ccc(Cc2ccc(N)cc2)cc1`, for which the result was inactive.

Consider `Clc1ccc(C(c2ccc(Cl)cc2)C(Cl)Cl)cc1`, for which the AC50 is 78.4 µM (active) and 79.1 µM (active).

For `CN(C)c1ccccc1`, the result was inactive.
